Assay results published in PubChem BioAssay AID651657 (Broad Institute, 2012).
Potency and affinity values are given separately.

What follows are molecules tested against DNA repair and recombination protein RAD54-like (Homo sapiens) (UniProt Q92698) (assay: inhibitors of human RAD54 branch migration, confirmation, biochemical, fluorescence, cherry-picked samples, dose series (AID 651657)). Conditions: FAM/BHQ fluorescence, 60 min; series mostly up to 50 µM; activity change, negative = inhibition: at the top concentration;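 active = signal falls, with fitted half-maximal concentration at most twice the top valid dose tested; inconclusive = flat curve with partial signal loss, or poor curve fit; inactive = the rest, including signal rising instead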.
Chain of DNA repair and recombination protein RAD54-like (Homo sapiens) (Q92698 whole entry, looked up): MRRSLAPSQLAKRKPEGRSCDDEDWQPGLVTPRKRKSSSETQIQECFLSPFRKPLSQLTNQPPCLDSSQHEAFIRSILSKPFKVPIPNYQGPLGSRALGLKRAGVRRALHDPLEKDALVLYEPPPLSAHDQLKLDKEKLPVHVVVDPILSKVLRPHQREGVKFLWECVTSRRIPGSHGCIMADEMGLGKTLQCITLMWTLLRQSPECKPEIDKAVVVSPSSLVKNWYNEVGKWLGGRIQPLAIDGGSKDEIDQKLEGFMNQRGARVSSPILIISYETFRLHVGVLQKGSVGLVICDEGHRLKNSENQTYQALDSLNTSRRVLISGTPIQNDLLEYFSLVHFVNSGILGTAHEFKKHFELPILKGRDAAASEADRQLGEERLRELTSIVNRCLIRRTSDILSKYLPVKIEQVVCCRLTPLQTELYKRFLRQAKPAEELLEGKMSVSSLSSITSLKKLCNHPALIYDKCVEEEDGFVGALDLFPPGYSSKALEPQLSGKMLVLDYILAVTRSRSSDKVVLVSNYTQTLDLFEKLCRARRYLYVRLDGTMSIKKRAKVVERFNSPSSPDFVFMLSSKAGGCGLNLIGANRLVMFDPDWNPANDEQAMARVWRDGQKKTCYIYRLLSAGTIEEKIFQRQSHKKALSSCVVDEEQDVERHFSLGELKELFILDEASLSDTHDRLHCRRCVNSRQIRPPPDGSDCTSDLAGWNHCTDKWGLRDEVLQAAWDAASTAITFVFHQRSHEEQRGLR

Activity change, negative = inhibition, inactive:
COC(=O)Nc1nnc(COc2ccccc2)s1 0.398%
COCCCNCCC(CCC(C)C)c1ccc2c(c1)OCO2 (stereo not drawn) 7.05%
CCN1CCN(c2cc(C)c3cc(NC(=S)N4CC(C)CC(C)C4)ccc3n2)CC1 (stereo not drawn) -0.101%
Cc1nc2oc3c(=O)[nH]cnc3c2c2c1COC(C)(C)C2 -17.4%
CC1CCCCC1NC(=O)C1Cc2ccccc2CN1S(C)(=O)=O (stereo not drawn) 0.68%
Cc1cccc(Cn2c(Sc3nc(C)cs3)nc3c2c(=O)[nH]c(=O)n3C)c1 1.49%
Cc1ccnc(SCC(=O)Nc2sc3c(c2C#N)CCC(C(C)(C)C)C3)n1 (stereo not drawn) 6.25%
COc1cc(NC(=O)c2cccnc2Sc2ccc(C)c(C)c2)cc(OC)c1OC -3.49%
O=C1C(c2ccc(F)cc2)N(C2CCCCC2)C(=O)CN1C1CCCC1 (stereo not drawn) -0.016%
O=c1cc(CSc2n[nH]c(=O)n2C2CC2)c2ccc(O)cc2o1 -3.13%
Cc1ccc(OCC(=O)Nc2cccc(-c3nnc(-c4ccccc4)o3)c2)c(C)c1 3.6%
COc1ccccc1C1=NOC(Cn2c(NCCCO)nc3c2c(=O)n(C)c(=O)n3C)C1 (stereo not drawn) 1.27%
O=C(Nc1ccc2c(c1)OCO2)c1cc(-c2ccncc2)nc2ccccc12 -13.1%
Cn1nc(-c2ccccc2)cc1NS(=O)(=O)c1ccc(C#N)cc1 0.704%
O=C(NN1CCOCC1)c1cc(-c2ccc(Cl)c(Cl)c2)nc2ccccc12 1.1%
CCN(CC)S(=O)(=O)c1ccc(Cl)c(C(=O)Nc2nnc(C)s2)c1 -3.81%
O=S(=O)(c1ccc(-c2nnc(SCc3ccccc3)o2)cc1)N1CCCC1 1.42%
COc1ccccc1NC(=O)Cn1nnc2sc3c(c2c1=O)CC(C)(C)OC3 -0.048%
O=C(CS(=O)(=O)c1ccccc1)Nc1ccc(Br)cn1 3.03%
Cc1ccc(C)c(N2CCN(C(=S)Nc3ccc4nc(N5CCN(C)CC5)cc(C)c4c3)CC2)c1 -6.04%
CN1CCN(CC(=O)Nc2nc(-c3c[nH]c4ccccc34)cs2)CC1 -12.8%
COc1ccccc1CNC(=O)c1cccs1 6.77%
COC(=O)C1=C(C)Nc2nc3ccccc3n2C1c1ccccc1F (stereo not drawn) 7.88%
